Screening data deposited in PubChem BioAssay by The Scripps Research Institute Molecular Screening Center.
PAFAH2 inh – inhibitors of human PAFAH2 | inhibition, % at 3.39 µM | actives 0.99% (n = 340,000) | recombinant PAFAH2, FP-rhodamine activity probe, fluorescence polarization | AID 492956;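 active = inhibition above the mean over all tested compounds plus 3 SD, cut at about 30% in these data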;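 also: inhibitors block probe labeling of enzyme so polarization drops; 0% = enzyme with DMSO and 100% = wells lacking PAFAH2 protein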
EBNA-1 inh – blocks EBNA-1 binding to DNA | EBNA-1 DNA binding, fluorescence polarization | AID 1950 | inhibition, % at 14.8 µM | actives 0.34% (n = 300,000); in the data active = inhibition above about 28%
PAFAH1B3 inh – inhibitors of human PAFAH1B3; recombinant PAFAH1B3, FP-rhodamine probe, fluorescence polarization; inhibition, % at 3.39 µM; actives 0.28% (n = 340,000); AID 492972;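 active = inhibition above the screen-wide average of all tested compounds plus 3 SD, cut at about 25% in these data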;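 also: 0% = enzyme with DMSO only and 100% = wells lacking PAFAH1B3 protein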
Target sequence (Q15102 whole entry, looked up): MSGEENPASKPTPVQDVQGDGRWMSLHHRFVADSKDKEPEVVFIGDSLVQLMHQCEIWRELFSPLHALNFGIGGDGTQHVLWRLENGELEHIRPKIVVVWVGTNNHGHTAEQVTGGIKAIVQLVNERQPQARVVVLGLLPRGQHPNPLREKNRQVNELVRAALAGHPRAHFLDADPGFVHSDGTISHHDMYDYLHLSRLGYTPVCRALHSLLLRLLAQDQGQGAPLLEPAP
ZTA counter – counter-screen for EBNA-1 inhibitors: inhibitors of Epstein-Barr virus ZTA; inhibition, % at 11 µM; AID 2234; ZTA-DNA binding, fluorescence polarization; actives 0.15% (n = 320,000); in the data active = inhibition above about 33%
pPAFAH FP inh – inhibitors of human plasma PAF acetylhydrolase (pPAFAH); Q13093; recombinant pPAFAH, FP-rhodamine probe fluorescence polarization; inhibition, % at 3.39 µM; actives 1.5% (n = 330,000); AID 463082;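 active = inhibition above the mean inhibition across the screen plus 3 SD, cut at about 25% in these data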;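 also: inhibitors block binding of the rhodamine activity-based probe so polarization drops; 0% = enzyme with DMSO and 100% = wells lacking pPAFAH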
PAFAH1B2 FP inh – blocks human PAF acetylhydrolase 1b catalytic subunit 2 | AID 492953 | recombinant PAFAH1B2, FP-rhodamine activity probe, fluorescence polarization | P68402 | inhibition, % at 3.39 µM | actives 1.2% (n = 340,000);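 active = inhibition above the mean of all tested compounds plus 3 SD, cut at about 24% in these data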;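 also: 0% = enzyme with DMSO and 100% = wells lacking PAFAH1B2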
Target sequence (P68402 whole entry, looked up): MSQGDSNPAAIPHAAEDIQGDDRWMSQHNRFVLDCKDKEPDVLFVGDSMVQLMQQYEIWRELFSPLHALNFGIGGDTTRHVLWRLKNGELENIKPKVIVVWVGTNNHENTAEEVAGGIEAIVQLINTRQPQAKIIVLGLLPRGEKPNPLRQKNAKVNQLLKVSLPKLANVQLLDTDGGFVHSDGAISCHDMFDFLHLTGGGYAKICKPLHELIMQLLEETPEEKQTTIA
* = called active by the depositor; · = not tested or not shown. Sampled rows, rich in hits. Any-hit rate of the full collection: about 2.9%.

SMILES | PAFAH2 inh | EBNA-1 inh | PAFAH1B3 inh | ZTA counter | pPAFAH FP inh | PAFAH1B2 FP inh
Cc1ccc(S(=O)(=O)N(C)C)cc1NC(=O)COC(=O)c1sc2cc(Cl)ccc2c1Cl | -19.4 | 14.9 | -11.6 | -12.2 | 31.9* | -4.6
O=C(NNS(=O)(=O)c1ccc(Br)cc1)C1CCCCC1 | 6.8 | -15.6 | 6.2 | 3.6 | 0.9 | 28.2*
Cc1ccc2[nH]c(O)c(N=Nc3ccccc3[N+](=O)[O-])c2c1 | 5.5 | · | 0.3 | · | · | -0.4
O=C(/C=N/O)Nc1ccc2sc3ccccc3c2c1 | 47.3* | 2.6 | 61.9* | -9.8 | 33.5* | 41.7*
NC(=O)c1ccsc1NC(=O)c1ccc([N+](=O)[O-])o1 | 35.7* | · | 8.8 | · | 35.7* | 8.7
COCCNc1ncnc2c1[nH]c1ccccc12 | -3.0 | 7.5 | 5.6 | -3.2 | 28.1* | 5.3
CSCCC(NC(=O)c1ccco1)C(=O)NCCc1ccc(Cl)cc1 (configuration not stated) | 2.4 | · | 9.6 | · | 5.9 | 28.1*
CCCCCCCCn1c(=O)c(C(=O)OCC)c(O)c2ccccc21 | 2.0 | -12.6 | 9.1 | -6.2 | 4.7 | 24.3*
Cc1cc(NC(=O)COC(=O)CSCc2ccc(Cl)c(Cl)c2)no1 | 6.8 | -10.6 | 4.8 | -12.6 | 31.1* | -0.5
COC(=O)c1ccc(C)c(NC(=O)CSc2sc3c(O)cc(=O)[nH]c3c2C#N)c1 | 11.6 | -7.8 | 13.2 | 3.5 | 19.5 | 11.5
CC(=O)NC(c1cccs1)c1cc(F)c2cccnc2c1O (configuration not stated) | 5.7 | · | 13.5 | -8.7 | 3.7 | 1.0
CC[C@]12c3[nH]c4cc(CCC(=O)N(C)C)ccc4c3CCN1C(=O)[C@@H](CC(=O)NC/C=C(\C)CCC=C(C)C)C[C@@H]2C(=O)N1CCN(C(=O)C2CC2)CC1 | -4.7 | · | 9.5 | · | 29.1* | 1.6
O=C(O)C[C@@H](O)C(=O)O | -1.5 | 5.0 | 1.2 | 9.4 | 3.5 | 2.3
C/C(=N\NC(=O)c1ccc(NS(=O)(=O)c2cccs2)cc1)c1ccc(O)cc1O | 2.5 | -0.8 | 10.6 | -10.0 | 11.4 | 10.6
O=C1N(c2ccccc2)C[C@@H]2C[C@@H](c3cc4ccccc4o3)N3CCC[C@@]123 | 1.8 | · | 10.1 | · | · | -0.6
Cc1ccc(CS(=O)(=O)CC(C)(O)c2ccc(Cl)cc2)cc1 (configuration not stated) | -1.0 | 5.7 | -8.0 | 4.1 | 8.1 | 27.4*
O=C(CSCc1ccc(Br)cc1)N1CCCC1 | 8.4 | -9.0 | 7.3 | 4.5 | 6.2 | 28.9*
O=c1[nH]c(C2CCN(S(=O)(=O)c3ccccc3C(F)(F)F)CC2)nc2c1nnn2Cc1cccc(F)c1 | 4.6 | 0.2 | 2.0 | -3.3 | -1.9 | -0.4
O=C(N/N=C/c1ccc(O)cc1O)c1ccc(CN2C(=O)c3cccc4cccc2c34)cc1 | 38.7* | 10.3 | 35.2* | -29.8 | 29.7* | 43.0*
CC(NC(=O)c1cc2cc(Br)ccc2oc1=N)c1ccccc1 (configuration not stated) | 9.3 | 10.9 | 1.9 | -5.2 | 6.5 | 37.0*
O=C(CN1C(=O)CCSc2ccc(S(=O)(=O)N3CCCC3)cc21)Nc1ccccc1 | 2.9 | -7.1 | 8.6 | -23.8 | -0.3 | 0.3
O=S(=O)(NCc1ccc(Cl)cc1)c1ccc(Cl)nc1 | -5.3 | -6.2 | 4.7 | -1.8 | 4.8 | 33.7*
NC(=O)CC(NC(=O)Cc1ccc(Br)cc1)c1ccc(N2CCC(Br)CC2)c([N+](=O)[O-])c1 (configuration not stated) | -2.9 | 4.4 | 3.9 | -9.8 | 26.1* | -1.7
O=C(COC(=O)/C=C/c1ccc(Cl)cc1Cl)NCC1CCCO1 (configuration not stated) | 26.0 | · | 10.4 | · | 26.8* | 0.8
c1ccc2c(-c3[nH]ncc3CNCCCn3ncc4ccccc43)cccc2c1 | -0.3 | 8.8 | 1.5 | -4.4 | 3.4 | -0.3
SMILES | PAFAH2 inh | EBNA-1 inh | PAFAH1B3 inh | ZTA counter | pPAFAH FP inh | PAFAH1B2 FP inh
Cc1ccc2nc(NC(=O)c3ccc(OCC4CCCO4)cc3)sc2c1 (configuration not stated) | -8.3 | -3.1 | 0.8 | 9.7 | 26.7* | -4.8
Cc1cccc(-n2c(C)cc(/C=C3\NC(=O)NC3=O)c2C)c1 | 5.8 | -16.3 | 2.9 | 3.9 | -3.0 | 6.2
Oc1ccccc1-c1cc(C(F)(F)C(F)F)nc(-c2ccccc2)n1 | 4.4 | -10.6 | 12.3 | -15.4 | 4.8 | 1.3
S=C1Cc2ccccc2N1 | 41.3* | · | 28.9* | · | · | 17.9
O=S(=O)(c1ccc(F)cc1)N1CCC2(CC1)OCCN2S(=O)(=O)c1cccs1 | 8.5 | -4.5 | 1.3 | -10.1 | 13.7 | 28.1*
Cc1ccc(/C(N)=N/OC(=O)c2cccc(F)c2)cc1 | 5.4 | -4.1 | 15.2 | 5.0 | -5.6 | 1.5
NNC(=O)CCN(Cc1ccco1)S(=O)(=O)c1ccc(Cl)cc1 | -5.6 | 1.5 | -0.9 | -2.6 | 3.4 | 3.3
O=C(Cc1ccccc1F)NCC1(N2CCOCC2)CCCCC1 | -1.9 | -9.4 | 6.3 | 3.3 | 1.1 | 0.5
CCN(CC(=O)NCc1ccc(F)cc1)C(=O)CCNS(=O)(=O)c1cccc(C)c1 | -4.2 | · | -0.6 | 1.1 | -3.8 | -1.8
CC(C)Cn1c(N)c(C(=O)COC(=O)c2cc(S(=O)(=O)N3CCOCC3)ccc2Br)c(=O)n(C)c1=O | 1.1 | · | 5.2 | · | 2.3 | 2.4
CSc1ccc(CN(C)C(=O)c2ccc(S(=O)(=O)Nc3ccccc3)cc2)cc1 | 3.5 | -9.8 | -5.6 | -12.4 | 32.2* | 4.0
O=C(COC(=O)c1ccccc1NCCO)NNC(=O)c1cccs1 | 0.2 | 2.0 | -0.7 | -10.4 | 7.3 | 2.4
C[C@H](NC(=O)OCc1ccccc1)C(=O)N[C@@H](Cc1c[nH]c2ccccc12)C(=O)O | 2.3 | -4.9 | -0.1 | -14.3 | 0.4 | 25.5*
CCCCCC(=O)Nc1ccc(-c2csc(N)n2)cc1 | -1.3 | 2.4 | 11.1 | 22.2 | 15.1 | 2.6
COC(=O)c1cccc(S(=O)(=O)N2CCC(C)CC2)c1 | -3.5 | 6.5 | -4.7 | -9.7 | 7.6 | 26.3*
O=C(O)/C=C\C(=O)Nc1ccc(N2CCN(c3ccc(Cl)cc3)CC2)cc1 | 4.8 | -6.1 | 4.4 | 4.9 | 15.3 | 24.7*
Cc1ccc(S(=O)(=O)CCC(=O)NCCN2C(=O)S/C(=C/c3ccc(F)cc3)C2=O)cc1 | 5.5 | 0.1 | 4.4 | -8.3 | 5.2 | 32.8*
CCCn1c(=O)c(C#N)cn(C2CC2)c1=O | 3.1 | 2.0 | 3.1 | -1.9 | 0.2 | 6.0
CN(C)S(=O)(=O)c1cccc(NC(=O)CCNC(=O)c2ccccc2Cl)c1 | -0.1 | -6.3 | -1.2 | -8.5 | 0.9 | 1.4
